Several values for one entry are separate records, joined by “and”; a condition that tells them apart may be missing. Equal values may be shown once. The campaign covered roughly 350,000 compounds. About 2,100 (0.6%) were called active. Not shown: some 1% with an inconclusive outcome.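 Rule for the calls: active = activity change of -60% or lower, but not beyond a set lower limit; inconclusive = change between -60% and -40%, or beyond the set limit; inactive = change above -40%.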 Only a selection was taken, and actives are over-represented in it overall. Some structures have more than one record in an assay (separate samples or runs), and their calls can disagree.
Molecular target: Relaxin receptor 1 (Homo sapiens) (UniProt Q9HBX9)
Test: qHTS Assay for Antagonists of the Relaxin Receptor RXFP1
Conditions: HEK293-RXFP1, relaxin-stimulated cAMP HTRF, 30 min; at 57.5 µM; stronger effect = lower value
Text: The relaxin hormone is involved in the variety of biological functions in normal tissues and diseases. The role of relaxin is well-established in female reproduction and parturition, mammary gland and endometrial development, maintenance of myometrial quiescence during pregnancy. Relaxin signaling through its G protein-coupled receptor (GPCR) RXFP1 results in ECM remodeling through regulation of collagen deposition, cell invasiveness, proliferation and overall tissue homeostasis. […] Recombinant human relaxin (rhRlx) is currently being tested in clinical trials as a protective agent in congestive heart failure, in treating severe preeclampsia, and as an anti-fibrotic agent in various organs. […] Upon relaxin binding RXFP1 activation leads to the activation of adenylate cyclase (AC) via G?s. cAMP will activate PKA, which phosphorylates many signaling proteins. Thus, detection of cAMP increase is an easy and reliable indication of relaxin receptor activation. To screen for antagonists of the relaxin receptor, a HEK293T cell line stably transfected with RXFP1 was used. RXFP1 activation by relaxin in presence of various concentrations of tested compounds was assayed by changes in cAMP levels as detected with a time-resolved fluorescence energy transfer (TR-FRET) cAMP detection kit.
For the primary screening, we used HTRF(R) (Homogenous Time-Resolved Fluorescence) cAMP HiRange assay (Cisbio Bioassays, 62AM6PEJ). Presence of cAMP in the cell lysate disrupts binding between the Cryptate-labeled anti-cAMP and d2-labeled cAMP pair, leading to a decrease in TR-FRET signal. The libraries were screened at two doses (57microM and 11microM), followed by a confirmation of the hits at 7-point serial dilution in the range of final concentrations [57microM - 78nM]. Data were normalized to the controls for basal activity (buffer only) and 100% activity (5 nM porcine relaxin). The EC50 values were determined from concentration-response data modeled with the standard Hill equation. NCGC Assay Protocol Summary: HiHEK (Hawaiian HEK293 LGR7 stably transfected with human RXFP1) were grown in the following media: DMEM+10%FBS+Pen/Strep + Geneticin (1mg/ml). For the assay, the cells were seeded in DMEM+Pen/Strep (with no serum & selective antibiotics) at 2,100 cells/ 3microl/well with MultiDrop Combi dispenser (Thermo Scientific, Logan, UT) onto white tissue culture treated solid bottom1536-well plates (Greiner #789173-F) and allowed to attach/recover overnight at 37 degrees C, 5% CO2. Next, 23nl/well of compound solutions in DMSO were transferred into wells with a pintool (Kalypsis, San Diego, CA). […] EC80 (relaxin at 50pM final concentration) was dispensed to the rest of the plate except columns 1&2 which were used as a negative control (EC0, buffer only), 1microl/well also. The cells were stimulated by relaxin in the presence of compounds for 30 minutes at 37 degrees C, 5% CO2. The detection reagents were prepared individually by dilution in Lysis buffer (supplied with the assay kit) just prior to dispensing. 1microl/well of cAMP-d2 and 1microl/well anti-cAMP-Eu3+-Cryptate antibodies were added simultaneously with BioRAPTR FRDtrade mark Workstation (Beckman Coulter). The plates were incubated at ambient temperature for 30 minutes and, then, FRET signal was read on Envision plate reader (PerkinElmer, Waltham, MA), at wavelengths 340nm (excitation), 615nm & 665nm (emission of donor and acceptor channels respectively).

Relaxin receptor 1 (Homo sapiens), sequence (Q9HBX9 whole entry, looked up): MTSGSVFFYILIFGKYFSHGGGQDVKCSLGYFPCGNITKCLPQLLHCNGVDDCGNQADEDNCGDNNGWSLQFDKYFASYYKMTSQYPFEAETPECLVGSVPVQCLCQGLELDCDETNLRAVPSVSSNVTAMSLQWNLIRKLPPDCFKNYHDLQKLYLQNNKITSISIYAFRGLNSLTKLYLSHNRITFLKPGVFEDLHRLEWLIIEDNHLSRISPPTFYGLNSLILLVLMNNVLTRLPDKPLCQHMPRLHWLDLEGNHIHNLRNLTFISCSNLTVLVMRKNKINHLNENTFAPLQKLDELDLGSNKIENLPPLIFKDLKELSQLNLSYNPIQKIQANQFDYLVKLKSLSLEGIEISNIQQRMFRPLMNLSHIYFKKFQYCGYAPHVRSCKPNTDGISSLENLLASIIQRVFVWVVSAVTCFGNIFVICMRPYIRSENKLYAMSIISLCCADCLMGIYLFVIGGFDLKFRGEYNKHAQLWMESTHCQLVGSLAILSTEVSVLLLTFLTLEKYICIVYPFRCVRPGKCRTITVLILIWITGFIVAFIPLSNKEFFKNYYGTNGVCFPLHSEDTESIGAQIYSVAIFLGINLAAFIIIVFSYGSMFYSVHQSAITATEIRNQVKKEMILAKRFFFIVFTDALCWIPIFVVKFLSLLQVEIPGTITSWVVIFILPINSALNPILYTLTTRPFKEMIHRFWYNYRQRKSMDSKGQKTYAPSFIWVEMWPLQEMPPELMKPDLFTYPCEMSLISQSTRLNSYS

Compound | activity change, negative = inhibition
Cc1cc(NC(=O)c2cccc(Cl)c2)ccc1-c1cc2ccccc2oc1=O | -4.13% (inactive)
COC(=O)c1nc(Cl)c(Cl)nc1N | -98.8% (active)
O=C(Nc1nnc(S(=O)(=O)N2CCCc3ccccc32)s1)c1cccc(F)c1 | -23.2% (inactive)
CCn1c(CSc2nc(C)cc(C)n2)nnc1SCC(N)=O | 13.9% (inactive)
O=C(CCS(=O)(=O)c1cc(Br)cc2c1N(C(=O)C1CC1)CC2)Nc1ccc(Br)cc1F | 2.95% (inactive)
COc1ccc(Cl)cc1N(CC(=O)N1CCCCC1)S(C)(=O)=O | 15.3% (inactive)
O=C(Nc1ccncc1)c1ccccc1[N+](=O)[O-] | 11.1% (inactive)
O=[N+]([O-])/C=C/c1ccc2c(ccn2Cc2ccccc2)c1 | -93.7% (active)
Cc1cccc(Cn2c(SCc3ccc(C(=O)N4CCC(C)CC4)cc3)nc3ccncc32)c1 | -27.4% (inactive)
Cc1ccc(NC(=O)c2ccco2)cc1 | -9.99% (inactive)
Cc1nn(-c2ccccc2)c(Cl)c1/C=N/NC(=O)c1nn(C)cc1[N+](=O)[O-] | -8.41% (inactive)
CC(=O)Nc1cccc(-c2csc(Nc3cccc(C)n3)n2)c1 | -62.8% (active)
O=C(CSc1oc(-c2ccc(F)cc2)nc1S(=O)(=O)c1ccc(Br)cc1)NC1CCCCC1 | -5.96% (inactive)
COc1ccc(-c2[nH]ncc2/C=N/NC(=O)c2cc(Br)ccc2O)c(OC)c1 | -30% (inactive)
CC(=O)c1ccc(N2CCN(c3nc4c(S(=O)(=O)c5ccccc5)nnn4c4ccc(Cl)cc34)CC2)cc1 | -10.3% (inactive)
CCN(CC)S(=O)(=O)c1nnc(NC(=O)COc2ccccc2Cl)s1 | -10.5% (inactive)
Cc1cccc(N2CCN(C(=O)c3cnc(N4CCCC4)nc3C)CC2)c1C | -77.6% (active)
OCCN(Cc1ccccc1)Cc1ccc(Cl)cc1 | -15.6% (inactive)
OCC(CO)(CO)NCc1ccc(-c2ccccc2)cc1 | -7.18% (inactive)
CCOC(=O)c1c(C)oc2nc(C)nc(N(CC(C)C)CC(C)C)c12 | -27.5% (inactive)
CCC(CC)NC(=O)/C=C/c1cccc([N+](=O)[O-])c1 | 5.58% (inactive)
COC(=O)c1ccc(NCc2cc(O)ccc2O)cc1 | -28.1% (inactive)

Compound | activity change, negative = inhibition
Oc1c(Cl)cc(Cl)c(Cl)c1Cc1c(O)c(Cl)cc(Cl)c1Cl | -62.6% (active)
Cc1cc(-c2n[nH]c(=S)n2/N=C/C(Br)=C/c2ccccc2)n[nH]1 | -5.02% (inactive)
CSc1ccccc1-c1nnc(NC(=O)c2ccc3c(c2)OCCO3)o1 | 23.7% (inactive)
Cn1c(SCC(=O)N2CCCc3ccccc32)ncc(C(=O)Nc2ccc(F)cc2)c1=O | -2.51% (inactive)
CCCN(CCC)CCNC(=O)c1ccc2c(c1)NC(=O)C(CS(=O)(=O)Cc1cccc(Br)c1)N2 (centres undefined) | -10.4% (inactive)
COc1cc(OC)c(NC(=O)N2CC3CCCN3c3ccccc32)cc1Cl (centres undefined) | -23.5% (inactive)
COc1ccc(-c2nc(CCNC(=O)c3ccc(Br)o3)cs2)cc1 | -32.7% (inactive) and -89.7% (active)
COCc1c(C(=O)N/N=C\c2cccnc2)nnn1-c1nonc1N | -21.1% (inactive)
CCOC(=O)c1ccc(NC(=O)C2CC(=O)N(c3ccc(C(C)C)cc3)C2)cc1 (centres undefined) | 4.6% (inactive)
Cc1ccc(C2CCN(C(=O)c3cnn(-c4ccccc4Cl)c3C3CCN(C(=O)OC(C)(C)C)CC3)C2)cc1 (centres undefined) | -70.8% (active)
O=[N+]([O-])c1c(NCCO)cc(Sc2nc3ccccc3s2)c2nonc12 | -71% (active)
CC(C)(C)NCc1cc(Br)ccc1OC1CCCC1 | -6.03% (inactive)
COCCn1c(=S)[nH]c2cc(C(=O)NCCc3ccc(OC)c(OC)c3)ccc2c1=O | 2.84% (inactive)
CC1CCN(S(=O)(=O)c2ccc3c(ccn3CCC(=O)NCc3ccc(N(C)C)cc3)c2)CC1 | -7.88% (inactive)
CCOC(=O)c1ccc(NC(=O)c2c(NCc3cccs3)sc3c2CCCC3)cc1 | -24.5% (inactive)
C=CS(=O)c1sc(Cl)c(N2CCOCC2)c1[N+](=O)[O-] (centres undefined) | -60.3% (active)
O=S(=O)(NCCS(=O)(=O)N1CCN(c2ccccc2)CC1)c1ccc(Cl)cc1 | -36.9% (inactive)
Cc1ccc2nc(-c3ccc(O)cc3)c(Nc3ccc4c(c3)OCO4)n2c1 | 15.3% (inactive)
CC(C)N(C(=O)CSc1nnc(NC2CC2)s1)c1ccccc1 | -4.86% (inactive)
COc1ccc(CCNC(=O)c2cn(C)c3ccc(S(=O)(=O)N(C)C4CCCCC4)cc3c2=O)cc1OC | -10.4% (inactive)
COC(=O)Nc1nc2ccc(C(=O)C3CC3)cc2[nH]1 | 14.8% (inactive)
COc1cc(CNC2CCCCC2)c(Br)cc1OC1CCCC1 | -7.24% (inactive)

From PubChem BioAssay AID1259400 (National Center for Advancing Translational Sciences (NCATS), 2018)
